Measured values taken from PubChem BioAssay (NCATS).
Results filed as inconclusive are left out. A number with no mark means an inactive call. Active and inactive are the calls of the source. Calls come from the whole dose curve; as a rule, active = well fitted inhibition curve with a large enough effect; inconclusive = small, poorly fitted or top-dose-only effect; inactive = no such curve, though single readings can be large or run the other way.

Tested on: Zika virus NS2B-NS3 protease (unlinked complex)
Test: Primary screen GU Rhodamine qHTS for Zika virus inhibitors: Unlinked NS2B-NS3 protease assay (AID 1347159); note: nearly all actives have a fitted effect of over 60% in size
Details: Recombinant ZIKV NS2B-NS3 protease, Rhodamine110 substrate fluorescence; series mostly up to 107 µM; activity change, negative = inhibition: at the top concentration
In short: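 Buffer 10 mM Tris-HCl pH 8.0, 0.01% Tween 20. Unlinked protease 25 nM; compound preincubation 15 min, RT, protected from light. Substrate Rhod110, 1.5 microM; ~15% conversion in 15 min.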
% is set by controls: 0 for no effect and ±100 for the full control effect; potency is the fitted concentration of half-maximal effect.

Row | SMILES | activity change, negative = inhibition | Potency
1 | CC/C=C\[C@H](O)[C@H](O)C1=C(C)C(=O)[C@]2(O1)C(=O)N[C@@](OC)(C(=O)c1ccccc1)[C@@H]2O | -0.858% [at 57.1 µM] | –
2 | O=C(O)c1ccc(OC2OC(CO)C(O)C(O)C2O)cc1 (stereo not given) | 28.5% | –
3 | CC(=O)OC[C@]12[C@H](OC(C)=O)C(=O)[C@@H]3[C@@H](OC(C)=O)[C@@]14O[C@@]3(C)COC(=O)c1cccnc1[C@@H](C)[C@H](C)C(=O)O[C@@H]([C@H](O)[C@@H]2OC(C)=O)[C@]4(C)O | 0.454% [at 32.5 µM] | –
4 | COc1ncc(Nc2ncc([C@@H](C)N3CCN(S(C)(=O)=O)CC3)cc2-c2nc(C)nc(N)n2)cc1F | – | 44.7 µM (active)
5 | c1cc(OCCCN2CCCCC2)ccc1CN1CCCCC1 | 22.2% | –
6 | COCCOc1cnc2ccn([C@H](C)c3nnc4c(F)cc(-c5cnn(C)c5)cn34)c(=O)c2c1 | 9.67% | –
7 | Cn1c(=O)cc(N2CCCC(N)C2)n(Cc2cc(F)ccc2C#N)c1=O (stereo not given) | 16.2% | –
8 | CC(C)CN(C[C@@H](O)[C@H](Cc1ccccc1)NC(=O)O[C@@H]1CO[C@H]2OCC[C@H]21)S(=O)(=O)c1ccc(N)cc1 | 13.2% | –
9 | C[C@@H]1C[C@@H]([C@@H](O)C(C)(C)O)O[C@H]2C[C@@]3(C)C(=C12)C[C@H](O)[C@H]1[C@@]2(C)CCC(=O)C(C)(C)C2CC[C@@]13C (stereo not given in full) | 9.47% [at 57.1 µM] | –
10 | CC1COC2(OC3CC4C5CC(O[C@@H]6O[C@H](C)[C@@H](O[C@@H]7O[C@@H](C)[C@H](O)[C@@H](O)[C@H]7O)[C@H](O)[C@H]6O)C6CC(O)CCC6(C)C5CCC4(C)C3C2C)C(O)C1 (stereo not given in full) | 6.91% [at 32.5 µM] | –
11 | O=C(O)C(O[C@@H]1O[C@H](CO[C@@H]2O[C@H](CO)[C@@H](O)[C@H](O)[C@H]2O)[C@@H](O)[C@H](O)[C@H]1O)c1ccccc1 (stereo not given in full) | 17.2% [at 57.1 µM] | –
12 | COC(=O)c1ccnc(-c2cc(C(=O)NCCc3ccccc3)ccn2)c1 | 27.7% | –
13 | CC(C)(C)NC(=O)[C@@H](c1cccnc1)N(C(=O)c1ccco1)c1ccc(C(C)(C)C)cc1 | 0% | –
14 | C=C1CC23CC1CCC2C12OC(=O)C(C)(CCC1O)C2C3C(=O)O (stereo not given) | -5.33% | –
15 | COC(=O)C1=CO[C@@H](O)C2C(CO)=CCC12 (stereo not given in full) | 44% | –
16 | CC1(C)CC(=O)C2=C(C1)NC(=S)NC2c1cccc(O)c1 (stereo not given) | -11.4% | –
17 | COCC1OC(OC(C)(C)C2CCC3(C)C=C(C4CCC5C4(C)CC(O)C4OC(C(C)(C)OC6OC(CO)C(O)C(O)C6NC(C)=O)CCC45C)CCC3O2)C(NC(C)=O)C(O)C1O (stereo not given) | -1.49% [at 32.5 µM] | –
18 | C=C1C[C@@]23CCC4[C@@](C)(CCC[C@@]4(C)C(=O)OC)C2CC[C@@H]1C3 (stereo not given in full) | 1.76% | –
19 | CC1CC(=O)C2=C(CCC3(O)C(O)c4c(O)cccc4C(=O)C23O)C1 (stereo not given) | 9.11% | –
20 | O=C(O)c1cc(I)ccc1NC(=O)[C@H](Cc1ccccc1)NCc1ccccc1 | – | 11.2 µM (active)
21 | C[C@H]1CC[C@@H]2N(C1)C[C@@H]1[C@H]([C@@H](O)[C@H](O)[C@]3(O)[C@H]1C[C@@]14OC5(O)[C@@H](C[C@@H](O)[C@@H]31)[C@]4(C)CC[C@@H]5O)[C@]2(C)O | 2.48% [at 57.1 µM] | –
22 | COc1cc(N2CCC(N3CCN(C)CC3)CC2)ccc1Nc1ncc(Cl)c(-c2c[nH]c3ccccc23)n1 | 334% | –
23 | CC1=C(C)C(=O)OC(C(C)C2CCC3C4CC=C5CC(OC6OC(COC7OC(CO)C(O)C(O)C7O)C(O)C(O)C6O)CC(O)C5(C)C4CCC23C)C1 (stereo not given) | 0.827% [at 32.5 µM] | –
24 | C/C=C1\[C@H](O[C@@H]2O[C@H](CO)[C@@H](O)[C@H](O)[C@H]2O)OC=C(C(=O)OC)[C@H]1CC(=O)O | 12.9% [at 57.1 µM] | –
25 | O=C(/C=C/c1ccccc1)OC[C@]12O[C@H]1[C@@H](O)[C@@H]1C=CO[C@@H](O[C@@H]3O[C@H](CO)[C@@H](O)[C@H](O)[C@H]3O)[C@@H]12 | 17.2% [at 57.1 µM] | –
26 | NC(=O)Nc1cc(-c2cccc(F)c2)sc1C(=O)NC1CCCNC1 (stereo not given) | 113% | –
27 | C=C1CC[C@H]2[C@@](C)(CCC(O)[C@@]2(C)CO)[C@@H]1CCC1=CCOC1=O (stereo not given in full) | 15.9% | –
28 | CCCN1CCC(c2cccc(S(C)(=O)=O)c2)CC1 | 15.8% | –
29 | C=C1C(=O)O[C@@H]2C[C@H](C)[C@@]3(O)C=C(C(C)=O)[C@]4(CC3C[C@H]12)C(=O)O[C@H]1C[C@@H](C)C(CCC(C)=O)=CC[C@H]14 (stereo not given in full) | -4.63% [at 57.1 µM] | –
30 | CC1(C)CC[C@]2(C(=O)O)CC[C@]3(C)C(=CCC4[C@@]5(C)CC[C@H](O[C@@H]6O[C@H](CO)[C@@H](O)[C@H](O)[C@H]6O[C@@H]6O[C@H](CO)[C@@H](O)[C@H](O)[C@H]6O)[C@@](C)(CO)C5CC[C@]43C)[C@@H]2C1 (stereo not given in full) | -6.7% [at 32.5 µM] | –
